bCat KO growth = beta-catenin-lacking colon tumor cell growth suppression; HCT116 beta-catenin knockout viability, CellTiter-Glo, 60 h; hits give low values; viability, % at 10 µM; 1.5% of 140,000 active;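 active = viability at or under a set limit, the compound median less 4 SD, cut at about 6% in these data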;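 also: 0% = Hyamine 1622 control at 20 µM and 100% = untreated cell control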
PTEN del growth = growth suppressors of cells with PTEN tumor suppressor deletion; HCT116 PTEN-null viability, CellTiter-Glo, 60 h; hits give low values; viability, % at 10 µM; 1.2% of 140,000 active;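 active = viability at or below a set limit, 4 SD under the median of all tested compounds, cut at about 3.7% in these data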;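 also: PTEN knockout HCT116 line with beta catenin targeted HCT116 as companion control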
INS promoter inh = TRM-6 insulin promoter activity inhibition; 0.9% of 130,000 active; AID 1273; inhibition, % at 2 µM; TRM-6 cells (human fetal islet line), insulin promoter-eGFP reporter, imaging; reporter expression induced with tamoxifen;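 active = inhibition above the mean plus 3 SD, with well images judged a real hit on visual review, cut at about 60% in these data, passing the limit was not always enough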
Autophagy HCS = autophagy modulation, high-content screen; AID 463193; calls only at 10 µM (by protocol); MEF GFP-LC3 puncta imaging; test concentration mostly 10 µM; 0.98% of 190,000 active;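 active = percentage of spot-positive cells more than 3 SD above its plate mean, without a fluorescence outlier flag or 80% toxicity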;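 also: spot-positive cell cutoff set from DMSO-treated cells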
Ins promoter up = MIN6 insulin promoter up-regulation; 0.3% of 190,000 active; MIN6 insulin promoter-GFP reporter, high-content imaging; hits give high values; AID 1625; z-score at 5 µM;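 active = z-score above 3 at 5 µM with at least 500 cells counted in the well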
L major viab = inhibitors of Leishmania major promastigote growth; 9% of 200,000 active; Leishmania major promastigotes, resazurin fluorescence viability; inhibition, % at 10 µM; in the data active = inhibition above about 50%;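 also: promastigotes grown with compound for 44 hours at 28 °C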
The depositor's hits bear a star. This is a sample that favours compounds with a hit; in the whole collection about 9.6% have one here.

O=S(=O)(c1ccccc1)c1nc(-c2ccccc2)oc1NCc1cccnc1 was read as bCat KO growth 97, PTEN del growth 92, Autophagy HCS inactive, Ins promoter up 0.38 and L major viab 6.
For COc1cccc(Oc2c(C)oc3c(CN4CCCCC4)c(O)ccc3c2=O)c1 the results were Ins promoter up -0.12.
`Cc1nc(CSc2nnc(C)s2)cs1` gave bCat KO growth 94, PTEN del growth 91, INS promoter inh 62*, Autophagy HCS inactive, Ins promoter up 0.28 and L major viab -10.
Screening COc1ccc(Nc2nnc(Cc3ccccc3)c(=O)[nH]2)c(OC)c1 returned bCat KO growth 105, PTEN del growth 99, INS promoter inh 86*, Autophagy HCS inactive, Ins promoter up -0.16 and L major viab -3.
For O=C(Nc1ccccc1N1CCCC1)c1cc2ccccc2o1 the results were bCat KO growth 81, PTEN del growth 80, INS promoter inh -42, Autophagy HCS inactive and L major viab 19.
For CCN1CCN(C(=O)CSCc2nc(-c3ccc(OC)c(OC)c3)oc2C)CC1 the results were bCat KO growth 101, PTEN del growth 92, Autophagy HCS inactive, Ins promoter up 0.37 and L major viab -1.
For CCOC(=O)c1ccc(CNCc2ccc(Br)cc2)cc1 the results were bCat KO growth 96, PTEN del growth 93, INS promoter inh 0, Autophagy HCS inactive, Ins promoter up 0.03 and L major viab 45.
For Cc1cc(N2CCN(C)CC2)nc2ccc(NC(=S)NCc3cccs3)cc12 the results were Autophagy HCS inactive, Ins promoter up -0.48 and L major viab 99*.
`CC(=O)c1cc(CN2CCC(N3CCC(C(=O)NC(C)C)CC3)CC2)cs1` gave INS promoter inh 13, Autophagy HCS inactive and L major viab -4.
For Cc1cc(C)n(-c2nc3ccccc3nc2N2CCN(S(=O)(=O)c3ccc4ccccc4c3)CC2)n1 the results were bCat KO growth 68, PTEN del growth 72, INS promoter inh -3, Autophagy HCS inactive, Ins promoter up -0.88 and L major viab 54*.
O=C(c1ccccc1)c1ccc2nc(-c3ccc(NC(=O)c4ccccc4F)cc3)[nH]c2c1 was read as bCat KO growth 38, PTEN del growth 56, INS promoter inh 0, Autophagy HCS inactive and L major viab 61*.
`Cc1[nH]n2c(=O)c3c(nc2c1-c1ccccc1)CCCC3` gave bCat KO growth 80, PTEN del growth 73, Autophagy HCS inactive, Ins promoter up -0.41 and L major viab 99*.
`COCC(=O)Nc1ccccc1Br` gave bCat KO growth 90, PTEN del growth 96, INS promoter inh -22, Autophagy HCS inactive, Ins promoter up -0.7 and L major viab 54*.
CN1\C(=C/C=C/C=C/C=[N+](C)C)C(C)(C)c2ccccc21 was read as INS promoter inh inactive, Autophagy HCS active, Ins promoter up inconclusive and L major viab 98*.
Cc1ccccc1Nc1nc(Nc2ccccc2C)nc(SC2=NCCS2)n1 was read as bCat KO growth 66, PTEN del growth 67, INS promoter inh 57, Autophagy HCS inactive, Ins promoter up 0.14 and L major viab 3.
`O=C(c1ccc(Cl)cc1)N1CCN(c2ccnc3cc(Cl)ccc23)CC1` gave INS promoter inh -5, Autophagy HCS inactive and L major viab 66*.
For CCn1c(CNC(=O)COc2ccc(C(C)C)cc2)nnc1SCC(=O)Nc1ccccc1C(C)C the results were bCat KO growth 66, PTEN del growth 62, Autophagy HCS inactive, Ins promoter up inconclusive and L major viab 76*.
`O=C(COc1ccc(/C=N/NC(=O)CSCc2ccc([N+](=O)[O-])cc2)cc1)NCc1ccco1` gave bCat KO growth 77, PTEN del growth 83, INS promoter inh 14, Autophagy HCS inactive and L major viab -3.
COc1ccc(-c2[nH]c(-c3ccc4c(c3)OCO4)nc2-c2ccccc2)cc1 was read as bCat KO growth 1.3*, PTEN del growth 1.4*, Autophagy HCS inactive, Ins promoter up -1.3 and L major viab 65*.
For Cc1onc(-c2ccccc2)c1C(=O)OCC(=O)Nc1ccc2c(c1)OCO2 the results were bCat KO growth 78, PTEN del growth 94, INS promoter inh -3, Autophagy HCS inactive, Ins promoter up -0.07 and L major viab 2.
O=S(=O)(c1ccc(Cl)cc1)N1CCN(Cc2c[nH]c3ccccc23)CC1 was read as bCat KO growth 90, PTEN del growth 100, INS promoter inh -55, Autophagy HCS inactive and L major viab 52*.
Screening COc1ccc(C2SCCN2C(=S)Nc2ccc(F)cc2)cc1 (centres undefined) returned bCat KO growth 80, PTEN del growth 75, Autophagy HCS inactive, Ins promoter up 0.31 and L major viab 22.
For COc1ccccc1C(c1nnnn1Cc1ccccc1)N1CCN(C2CCCC2)CC1 (centres undefined) the results were bCat KO growth 86, PTEN del growth 94, INS promoter inh -27, Autophagy HCS inactive and L major viab 12.
For COC(=O)c1ccc(Cl)c(NC(C)=O)c1 the results were bCat KO growth 96, PTEN del growth 93, INS promoter inh -40, Autophagy HCS inactive, Ins promoter up -0.05 and L major viab -6.
O=C(O)c1ccc(CSc2nnc(-c3ccco3)n2-c2ccccc2)cc1 was read as Autophagy HCS inactive, Ins promoter up -0.1 and L major viab -8.
`C#CCOCCOCCOCCNc1nc(N2CCN(C(=O)C(Cc3cc4ccccc4[nH]3)n3cc(C(N)Cc4ccc(O)cc4)nn3)CC2)nc(N2CCN(C(=O)C(Cc3cc4ccccc4[nH]3)n3cc(C(N)Cc4ccc(O)cc4)nn3)CC2)n1` (centres undefined) gave Autophagy HCS inactive, Ins promoter up 0.22 and L major viab -4.
For Cc1cccc(CCN=c2c([N+](=O)[O-])nn(-c3ccccc3)n2O)c1 the results were INS promoter inh -109, Autophagy HCS inactive, Ins promoter up 0.48 and L major viab 62*.
For O=C(/C=C/c1ccccc1[N+](=O)[O-])N1CCCCC1 the results were INS promoter inh 3, Autophagy HCS inactive, Ins promoter up 0.04 and L major viab 6.
For Cc1ccc(-c2ccc(/C=C(\C#N)C(=O)Nc3cc(C)nn3-c3ccccc3)o2)cc1 the results were bCat KO growth 79, PTEN del growth 93, Autophagy HCS active and L major viab -1.
`Cc1ccccc1Cn1nc(C)c(NC(=O)c2ccccc2)c1C` gave Autophagy HCS inactive, Ins promoter up 0.52 and L major viab -7.

Screening results: PubChem, several laboratories
